Results filed as inconclusive are left out. The source made the active and inactive calls. Calls follow the shape of the dose curve; as a rule, active = well fitted inhibition curve with a large enough effect; inconclusive = small, poorly fitted or top-dose-only effect; inactive = flat fitted curve, though single readings scatter.

The assay relates to Zika virus NS2B-NS3 protease. Put plainly: Primary screen GU AMC qHTS for Zika virus inhibitors (AID 1347154).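 Also: 0% = no-inhibitor control and -100% = no-enzyme control; nearly all actives have a fitted effect of over 70% in size.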 The settings on record: Zika NS2B-NS3 unlinked protease, AMC fluorogenic substrate; series mostly up to 54.1 µM; activity change, negative = inhibition: at the top concentration. The method, boiled down:
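Unlinked Zika NS2B hydrophilic domain/NS3 protease domain noncovalent complex (25 nM final) in 10 mM Tris-HCl pH 8.0, 0.01% Tween 20, with AMC peptide substrate. Fluorescence (ex 340, em 450 nm) change over 15 min, room temperature; percent inhibition fitted to 4-parameter Hill equation.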
On the technique in general: Quantitative high-throughput screening tests each substance at several concentrations.
As for `CCOC(=O)c1cccc(N)c1`, the “activity change, negative = inhibition” value was -8.25% (inactive).

For the compound `O=c1c(-c2ccccc2)c1-c1ccccc1`, the “activity change, negative = inhibition” value is -0.195% (inactive).

In the case of `CCOc1ccc(NC(=O)CC(C)O)cc1` (centres undefined), the “activity change, negative = inhibition” value was -4.45% (inactive).

Turning to `CC(O)C(=O)O` (centres undefined), the “activity change, negative = inhibition” value is 2.75% (inactive).

As to `COC(=O)[C@@H]1CC2=CC(=O)CC[C@]2(C)[C@@]23O[C@@H]2C[C@@]2(C)[C@@H](CC[C@@]24CCC(=O)O4)[C@H]13`, the “activity change, negative = inhibition” value was -4.56% (inactive).

`NC[C@H]1O[C@H](O[C@H]2[C@H](O)[C@@H](O[C@H]3O[C@H](CO)[C@@H](O)[C@H](N)[C@H]3O)[C@H](N)C[C@@H]2N)[C@H](N)[C@@H](O)[C@@H]1O`: the “activity change, negative = inhibition” value was 4.48% [at 25.8 µM] (inactive).

Turning to `NCCC(O)(P(=O)(O)O)P(=O)(O)O`, the “activity change, negative = inhibition” value was -2.06% (inactive).

Regarding `NCCc1ccn[nH]1`, the “activity change, negative = inhibition” value is 0.908% (inactive).

Regarding `O=C(Nc1ccc(Cl)c(Cl)c1)C1CC1`, the “activity change, negative = inhibition” value is -6.83% (inactive).

As for `Cc1cccc(C)c1NC(=O)CN1CCN(CCCC(c2ccc(F)cc2)c2ccc(F)cc2)CC1`, the “activity change, negative = inhibition” value was -20.3% (inactive).

Consider `Oc1c(I)cc(Cl)c2cccnc12`, for which the “activity change, negative = inhibition” value is -10.6% (inactive).

For the compound `CCOc1ccc(Cc2nccc3cc(OCC)c(OCC)cc23)cc1OCC`, the “activity change, negative = inhibition” value is -4.09% (inactive).

For the compound `Cc1onc(-c2c(Cl)cccc2Cl)c1C(=O)N[C@@H]1C(=O)N2[C@@H]1SC(C)(C)[C@@H]2C(=O)O`, the “activity change, negative = inhibition” value is -6.66% (inactive).

For the compound `c1ccc(CNCCNCc2ccccc2)cc1`, the “activity change, negative = inhibition” value is -3.77% (inactive).

In the case of `C[C@H]1[C@H](NC(=O)/C(=N/OC(C)(C)C(=O)O)c2csc(N)n2)C(=O)N1S(=O)(=O)O` (stereo in doubt), the “activity change, negative = inhibition” value was 0.607% (inactive).

As to `CC(O)(P(=O)(O)O)P(=O)(O)O`, the Potency result is “inactive”.

On to `Cc1c(C(N)=O)cc([N+](=O)[O-])cc1[N+](=O)[O-]`, for which the “activity change, negative = inhibition” value was 0.385% (inactive).

As to `Cc1c(F)c(N2CCNC(C)C2)cc2c1c(=O)c(C(=O)O)cn2C1CC1` (centres undefined), the “activity change, negative = inhibition” value was -10.1% (inactive).

`NCCCC[C@H](N[C@@H](CCc1ccccc1)C(=O)O)C(=O)N1CCC[C@H]1C(=O)O`: the “activity change, negative = inhibition” value is 0.277% (inactive).

In the case of `C[C@]12CC[C@@H]3c4ccc(O)cc4CC[C@H]3[C@@H]1C[C@@H](O)[C@@H]2O`, the “activity change, negative = inhibition” value is -5.08% (inactive).

Consider `Cc1cc(O)c(C(C)C)cc1Cl`, for which the “activity change, negative = inhibition” value is -10.6% (inactive).

For `CN1CCC(=C2c3ccccc3Sc3ccccc32)CC1`, the “activity change, negative = inhibition” value is -2.58% (inactive).

`CCCCC1=NC2(CCCC2)C(=O)N1Cc1ccc(-c2ccccc2-c2nn[nH]n2)cc1`: the Potency entry was “inactive”.

With `O=c1ccc2ccccc2o1`, the “activity change, negative = inhibition” value was -5.6% (inactive).

Regarding `CCCCCCCCCCCCCCCCCC(=O)OCC(O)CO` (centres undefined), the “activity change, negative = inhibition” value is -3.25% (inactive).

In the case of `CCCCOc1cc(C(=O)NCCN(CC)CC)c2ccccc2n1`, the “activity change, negative = inhibition” value is -20.2% (inactive).

`O=C(O)CNC(=O)c1ccccc1`: the “activity change, negative = inhibition” value was 0.579% (inactive).

`OC(CCN1CCCCC1)(c1ccccc1)c1ccccc1`: the “activity change, negative = inhibition” value is 0.116% (inactive).

For the compound `Clc1ccc2c(c1)CCc1cccnc1C2=C1CCNCC1`, the Potency result was “inactive”.

As to `CC[C@@H](CO)NCCN[C@@H](CC)CO`, the “activity change, negative = inhibition” value is -11.2% (inactive).

Take `CCCCCC=CCC=CCCCCCCCC(=O)OCC`: the “activity change, negative = inhibition” value was -14% (inactive).

Consider `Oc1ccc(Cl)c2cccnc12`, for which the “activity change, negative = inhibition” value was -2.48% (inactive).

As for `CN(C)CC/C=C1/c2ccccc2COc2ccc(CC(=O)O)cc21`, the “activity change, negative = inhibition” value was 3.93% (inactive).

As to `CC(Cc1cccc(C(F)(F)F)c1)NCCOC(=O)c1ccccc1` (centres undefined), the “activity change, negative = inhibition” value was -5.17% (inactive).

Regarding `COc1ccc(OC)c(C(O)CNC(=O)CN)c1` (centres undefined), the “activity change, negative = inhibition” value was -4.66% (inactive).

Take `COc1cc2c(cc1OC)C(C(C(=O)N(CCc1ccc(OC)c(OC)c1OC)CCc1ccc(OC)c(OC)c1OC)c1ccccc1)=NCC2` (centres undefined): the “activity change, negative = inhibition” value was 19.2% (inactive).

Take `CCOC(=O)OC(C)OC1=C(C(=O)Nc2ccccn2)N(C)S(=O)(=O)c2ccccc21` (centres undefined): the “activity change, negative = inhibition” value was -7.88% (inactive).

Consider `C[C@@H]1C[C@H]2[C@@H]3C[C@H](F)C4=CC(=O)C(Cl)=C[C@]4(C)[C@@]3(F)[C@@H](O)C[C@]2(C)[C@@]1(O)C(=O)CO`, for which the “activity change, negative = inhibition” value is -0.0967% (inactive).

Take `CC(C)N=C(N)/N=C(\N)Nc1ccc(Cl)cc1`: the “activity change, negative = inhibition” value was 5.95% (inactive).

These data come from PubChem BioAssay (NCATS).
